# Bioassay records (PubChem BioAssay)
# The sample as a whole holds a higher share of hits than the screen did.
# miR-122 inh = miR-122 suppressors via Renilla sensor increase, primary screen, cell-based, Huh7 psiCHECK-miR122, Renilla luciferase, single point. 48 h. actives 0.14% (n = 340,000). activation, % at 12.5 µM;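 active = mean activation of 30% or more, with every replicate also reaching 30%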;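 note: higher luciferase signal means stronger suppression of miR-122 activity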
# A number is an active result; 0 = inactive.
SMILES,miR-122 inh
CC(C)CC#Cc1cnc2c(c1)C(=O)N([C@@H](C)CO)C[C@@H](C)[C@H](CN(C)C(=O)C1CCCCC1)O2,0
COc1ccc(NC(=O)Nc2ccc3c(c2)OC[C@@H](C)NC[C@H](C)[C@@H](OC)CN(C)C3=O)cc1,0
CO[C@H]1CN(C)C(=O)c2ccc(NC(=O)Nc3ccccc3)cc2OC[C@@H](C)N(C(C)=O)C[C@@H]1C,0
C[C@@H]1CN([C@@H](C)CO)C(=O)Cc2cc(NC(=O)NC3CCCCC3)ccc2O[C@H]1CN(C)Cc1ccncc1,0
Cc1ccc(C2CN(C)C3(C(=O)Nc4ccccc43)C23COc2ccccc2C3=O)cc1 (stereo not given),0
C[C@H](CO)N1C[C@H](C)[C@@H](CN(C)C(=O)Nc2ccc(F)cc2)Oc2c(NS(=O)(=O)c3ccccc3)cccc2C1=O,0
C[C@H]1CN([C@@H](C)CO)S(=O)(=O)c2ccc(-c3ccc(C#N)cc3)cc2O[C@H]1CN(C)C(=O)C1CC1,0
CCC(=O)N1[C@H](CN(CC)C(=O)c2cccc(F)c2)[C@H](c2ccccc2)[C@@H]1CO,0
C[C@@H]1CN([C@@H](C)CO)C(=O)c2cc(-c3ccncc3)cnc2O[C@@H]1CN(C)C(=O)c1ccccc1F,0
C[C@@H]1CN([C@@H](C)CO)C(=O)c2cc(-c3ccc(F)cc3)cnc2O[C@@H]1CN(C)C(=O)c1ccccn1,0
CCN(CC)CCNC(=O)c1ccc(NC(=O)c2cn(-c3ccc(F)cc3)nc2-c2cccc(OC)c2)cc1,68
CC(C)CC#Cc1ccc2c(c1)O[C@H](CN(C)C(=O)NC1CCCC1)[C@@H](C)CN([C@H](C)CO)S2(=O)=O,0
C/C=C/c1ccc2c(c1)O[C@H](CN(C)C(=O)c1ccc3c(c1)OCO3)[C@@H](C)CN([C@@H](C)CO)S2(=O)=O,0
C[C@@H]1CN([C@@H](C)CO)S(=O)(=O)c2ccc(-c3ccccc3)cc2O[C@@H]1CN(C)C(=O)c1ccc2c(c1)OCO2,44
C[C@H](CO)N1C[C@H](C)[C@H](CN(C)CC2CCOCC2)Oc2cc(C#C[C@@H](C)O)ccc2S1(=O)=O,0
CCOc1ccc(NS(=O)(=O)c2ccc(NC(=S)NC(=O)CC(C)C)cc2)cc1,0
Cc1ccc(-c2ccc3c(c2)O[C@H](CN(C)C(=O)CC2CC2)[C@H](C)CN([C@@H](C)CO)S3(=O)=O)cc1,53
Cc1ccc(-c2cnc3c(c2)C(=O)N([C@@H](C)CO)C[C@H](C)[C@H](CN(C)C(=O)c2ccncc2)O3)cc1,0
C[C@H]1CN([C@@H](C)CO)S(=O)(=O)c2ccc(C#Cc3ccncc3)cc2O[C@H]1CN(C)C(=O)C1CCCCC1,0
COc1cccc(-c2cnc3c(c2)C(=O)N([C@@H](C)CO)C[C@@H](C)[C@H](CN(C)Cc2cccnc2)O3)c1,0
CCCC(=O)Nc1ccc2c(c1)C(=O)N(C)C[C@H](OC)[C@H](C)CN(CCC)[C@H](C)CO2,0
COCC#Cc1ccc2c(c1)O[C@@H](CN(C)C(=O)C1CCOCC1)[C@H](C)CN([C@H](C)CO)S2(=O)=O,0
CN1C(=O)c2cc(NC(=O)NC3CCCC3)ccc2OC[C@H]2O[C@@H](CC(=O)O)CC[C@H]21,0
C[C@@H]1CN([C@H](C)CO)C(=O)c2cc(N(C)C)ccc2O[C@@H]1CN(C)S(=O)(=O)c1ccc(Cl)cc1,0
Cc1ccc(S(=O)(=O)c2ccc([N+](=O)[O-])cn2)cc1,33
SMILES,miR-122 inh
COc1cccc(CN(C(=O)Cc2c[nH]c3ccccc23)C(C(=O)NC2CCCCC2)c2cccs2)c1 (stereo not given),0
O=C(C1CCCCC1)N1C[C@@H]2[C@H](c3ccccc31)[C@H](CO)N2Cc1ccccc1Cl,40.0
Cc1ccc(-c2cnc3c(c2)C(=O)N([C@@H](C)CO)C[C@@H](C)[C@@H](CN(C)C(=O)Cc2ccncc2)O3)cc1,0
CCCCN1C=C(C(=O)OC)C(c2ccccc2C(F)(F)F)C(C(=O)OC)=C1,31
C[C@H]1CN([C@@H](C)CO)C(=O)c2cc(C#CCc3ccccc3)cnc2O[C@H]1CN(C)Cc1cccc(C(=O)O)c1,0
C[C@@H]1CN([C@@H](C)CO)C(=O)Cc2cc(N(C)C)ccc2O[C@@H]1CN(C)Cc1ccc(C(=O)Nc2ccccc2N)cc1,0
CC(=O)N(C)C[C@H]1Oc2cc(/C=C/c3ccccc3)ccc2S(=O)(=O)N([C@H](C)CO)C[C@@H]1C,0
C[C@H]1CN([C@@H](C)CO)S(=O)(=O)c2ccc(-c3ccncc3)cc2O[C@H]1CN(C)C(=O)C1CC1,0
CN1C(=O)c2cc(NC(=O)c3cccc(F)c3)ccc2OC[C@@H]2O[C@@H](CC(=O)NC3CCC3)CC[C@H]21,70.0
Cc1ccccc1-c1cnc2c(c1)C(=O)N([C@H](C)CO)C[C@@H](C)[C@H](CN(C)C(=O)c1ccccc1)O2,0
CC(=O)N(C)C[C@@H]1Oc2cc(C#CC3(O)CCCC3)ccc2S(=O)(=O)N([C@@H](C)CO)C[C@H]1C,0
C[C@H](CO)N1C[C@H](C)[C@@H](CN(C)C(=O)Nc2cccc(F)c2)Oc2cc(/C=C/c3ccccc3)ccc2S1(=O)=O,0
COc1ccccc1S(=O)(=O)N(C)C[C@@H]1Oc2cc(/C=C/c3ccccc3)ccc2S(=O)(=O)N([C@@H](C)CO)C[C@H]1C,0
C[C@H](CO)N1C[C@H](C)[C@H](CN(C)C(=O)Nc2ccc3c(c2)OCO3)Oc2ncc(-c3ccc(F)cc3)cc2C1=O,0
